# Sampled rows, rich in hits. Any-hit rate of the full collection: about 15%.
# Gal4-VP16 FLuc: Gal4-VP16 reporter inhibition counter-screen; Drosophila S2 Gal4-VP16 UAS-luciferase, luminescence, 20 h; Potency, µM (top dose mostly 53.6 µM), without a hit: top-dose activity, negative = inhibition, usual class: inhibitors; 3.5% of 310,000 active;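 note: Gal4-VP16 expression switched on by copper sulfate through the metallothionein promoter; nearly all actives have a fitted effect of over 50% in size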
# RORgamma inh: blocks mouse ROR gamma transcriptional activity | P51450 | Drosophila S2 Gal4-RORgamma UAS-luciferase reporter, 20 h | Potency, µM (series often up to 53.6 µM), for inactives: top-dose activity change, negative = inhibition, usual class: inhibitors | 5.4% of 310,000 active; note: nearly all actives have a fitted effect of over 60% in size
# Target sequence (P51450 whole entry, looked up, the tested form may be a part): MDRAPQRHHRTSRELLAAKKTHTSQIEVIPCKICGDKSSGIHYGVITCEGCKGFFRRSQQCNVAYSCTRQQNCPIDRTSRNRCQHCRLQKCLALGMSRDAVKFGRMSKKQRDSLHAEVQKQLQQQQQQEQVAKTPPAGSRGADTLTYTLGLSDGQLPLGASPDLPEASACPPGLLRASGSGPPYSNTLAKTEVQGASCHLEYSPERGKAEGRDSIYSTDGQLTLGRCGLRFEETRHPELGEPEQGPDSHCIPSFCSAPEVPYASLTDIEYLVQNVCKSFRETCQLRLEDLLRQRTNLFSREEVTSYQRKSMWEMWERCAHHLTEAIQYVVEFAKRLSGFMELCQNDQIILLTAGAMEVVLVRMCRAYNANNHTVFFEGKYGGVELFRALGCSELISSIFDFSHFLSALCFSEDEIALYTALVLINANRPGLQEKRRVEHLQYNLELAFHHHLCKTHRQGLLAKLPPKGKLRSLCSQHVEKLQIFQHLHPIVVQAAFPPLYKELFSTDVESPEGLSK
#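 ROR gamma transcriptional activity was tracked as Gal4-UAS luciferase output in stably transfected Drosophila Schneider cells, with compound added 1 hr before 700 uM copper sulfate induction and a 20 hr ambient-temperature incubation.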
# ALOX12 inh: ALOX12 (human) lipoxygenase inhibition; 1.1% of 580,000 active; purified 12hLO, xylenol orange hydroperoxide absorbance; Potency, µM (doses to about 108 µM), for inactives: top-dose activity change, negative = inhibition, usual class: inhibitors; P18054
#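 Purified human 12hLO (150 nM final) in 25 mM Hepes, 0.01% Triton X-100, pH 7.0 was preincubated 15 min at room temperature with compound. Then 40 uM arachidonic acid was added, 30 min. Hydroperoxide was read by Fe-XO absorbance ratio 573/405 nm.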
# TDP1 cell noCPT: qHTS for Inhibitors of human tyrosyl-DNA phosphodiesterase 1 (TDP1): qHTS in cells in absence of CPT; DT40 Tdp1-/- hTDP1 cells, no CPT, ATP luminescence, 48 h; 15% of 420,000 active; Potency, µM (highest dose often 46.2 µM), without a hit: at the highest dose activity change, negative = growth inhibition, actives largely listed as inhibitors; note: nearly all actives have a fitted effect of over 55% in size
#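 Readout: luminescence from CellTiter-Glo after 30 min in the dark at RT. Cells: DT40 Tdp1-/- with stable hTDP1, 400/well. Exposure: compounds alone, ≥48 hr, 37 °C.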
# ELG1 DNA repair: inhibitors of ELG1-dependent DNA repair in HEK293T cells; 2.3% of 330,000 active; Potency, µM (series often up to 46.1 µM), inactives show at the highest dose activity change, negative = inhibition, hits mostly inhibitors; HEK293T ELG1-luciferase reporter, luminescence, 16 h; DNA damage induced by 5-fluorouridine; note: nearly all actives have a fitted effect of over 55% in size
#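 Step one: seed 2,000 cells per well. Step two: pin-transfer compound or DMSO alongside 5-fluorouridine. Step three: incubate 16 hr, 37 °C, 5% CO2. Step four: add ONE-Glo, wait 30 min, read luminescence.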
# DT40 TDP1 CPT: DT40-hTDP1 cell growth loss with CPT. chicken DT40 Tdp1-/-;hTDP1 cells + 20 nM CPT, ATP luminescence, 48 h. Potency, µM (titrated, usually from 46.2 µM), inactives show at the top dose activity change, negative = growth inhibition, usual class: inhibitors. 12% of 420,000 active; note: nearly all actives have a fitted effect of over 55% in size
#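 Chicken DT40 Tdp1-/- cells stably complemented with human TDP1 were seeded at 400 cells/well in medium containing 20 nM camptothecin, exposed to pin-transferred compounds, and grown at 37 °C for at least 48 hr. Viability was read as ATP luminescence.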
# An asterisk follows results filed as active; i = inactive; ? = inconclusive; · = no result given; [ ] = dose if it differs, or a comment. Calls come from the whole dose curve; as a rule, active = well fitted curve in the direction sought with a large enough effect; inconclusive = small, poorly fitted or top-dose-only effect, or another doubt; inactive = no such curve, though single readings can be large; an effect the other way counts as inactive or inconclusive. % is set by controls: 0 for no effect and ±100 for the full control effect; potency is the fitted concentration of half-maximal effect.
SMILES,Gal4-VP16 FLuc,RORgamma inh,ALOX12 inh,TDP1 cell noCPT,ELG1 DNA repair,DT40 TDP1 CPT
CN(C(=O)CSc1nnc(-c2ccccc2)c(-c2ccccc2)n1)C1CCS(=O)(=O)C1 (configuration not stated),3%,-11%,-12%,21µM*,7%,16µM*
CN(CC(=O)NCCCN1CCOCC1)S(=O)(=O)c1ccc(Cl)cc1,·,·,3%,0%,4%,5%
COc1ccc(C(=O)CCC(=O)N2CCN(c3cccc(Cl)c3)CC2)cc1,-6%,30%,4%[57.4 µM],23µM*,-27%,16µM*
CC(NC(=S)NNS(=O)(=O)c1cccc([N+](=O)[O-])c1)c1ccccc1 (configuration not stated),6.3µM*,7.1µM*,?,7%,-11%,-8%
O=C(CSc1nnc(Cc2cc(=O)[nH]c(=O)[nH]2)n1-c1ccc(F)cc1)c1ccccc1,·,·,-11%,·,·,·
O=C(O)COc1ccc(/C=C/C(=O)c2ccc(C3CCCCC3)cc2)cc1,-29%,?,-23%,18µM*,?,?
Cc1nc2cc(Cl)ccc2cc1C(=O)NCc1cccnc1-n1cccn1,·,·,-1%,·,·,·
COC(=O)N1CCCC(c2nn(-c3cccc(Cl)c3)c(=O)[nH]2)C1 (configuration not stated),·,·,-12%,·,·,·
Oc1cccc(C=NN=C2c3ccccc3-c3ccccc32)c1,·,·,-25%,-30%,·,-2%
COc1ccc(/C=C2\SC(=S)N(CCCC(=O)N3CCOCC3)C2=O)cc1OC,-23%,-11%,-15%,?,?,2%
CCCOc1ccc(C(=O)Nc2ccc(NC(=O)c3ccccc3)c(Br)c2)cc1,·,·,-23%,-71%,·,15µM*
Cc1ccccc1OCc1nc2ccccc2[nH]1,-13%,-24%,-3%,16µM*,?,23µM*
Cc1ccc(NC(=S)N(CCN2CCOCC2)Cc2ccccc2F)cc1Cl,?,10µM*,?,?,?,-19%
Cn1cnc([N+](=O)[O-])c1S(=O)(=O)Oc1cccc2ccccc12,·,·,-27%,1µM*,·,1.3µM*
CC(=O)c1ccc(S(=O)(=O)N2CCN(c3nc(-c4cccnc4)nc4ccccc34)CC2)cc1,·,·,99%,?,?,21µM*
c1ccc2c(Nc3ccc(N4CCOCC4)cc3)nc(N3CCOCC3)nc2c1,0%,?,-6%,21µM*,9.2µM*,?
Cc1csc(NC(=O)CCc2ncc(-c3ccc(C)c(C)c3)o2)n1,·,·,-30%,·,·,·
CCOC(=O)C1CCN(c2cc3c(cc2NC(=O)c2ccc(OC)c(OC)c2)n(C)c(=O)n3C)CC1,-7%,-9%,?,5.8µM*,1.6µM*,9.2µM*
COCCCNC(=O)c1cn(C)c(=O)c2cc(OC)c(OC)cc12,-5%,-15%,5%,-4%,0%,13%
CC(=O)N1CC(=O)N=C1SCC(=O)Nc1nc(C)c(-c2ccccc2)s1,1%,?,0%,3.3µM*,?,2.9µM*
CC(C)NC(=O)C1CCCN(c2ncnc3c2nc2n3CCCCC2)C1 (configuration not stated),·,·,-19%,?,·,?
COc1ccc(C(=O)n2nc(-c3ccc(C)cc3)nc2N)cc1,·,·,13%,·,·,·
CCCCNC(=O)CSc1cc(C)c2cccc(C)c2n1,·,·,1%,·,·,·
CCn1cnc2c1c(=O)n(CC(=O)Nc1ccccc1OC(F)F)c(=O)n2Cc1ccccc1,·,·,-9%,·,·,·
CC1CCN(CCCNC(=O)c2cc3c(=O)n(C)c4ccccc4c3n2C)CC1,-3%,-5%,244%,33µM*,?,23µM*
Cc1ccc(C)c(C(=O)COc2ccccc2[N+](=O)[O-])c1,13µM*,-97%,1%,10µM*,2%,5.2µM*

# Bioassay records deposited in PubChem BioAssay by National Center for Advancing Translational Sciences (NCATS).
